Data: ChEMBL document CHEMBL4513216, “Probing the Open Global Health Chemical Diversity Library for Multistage-Active Starting Points for Next-Generation Antimalarials” (ACS Infect Dis, 2020)
Among all 68,000 compounds or so, about 2,700 (4%) showed an effect of 50% or more. The list comes from a sample in which strong results are over-represented; it also holds similar structures and randomly drawn compounds.

tested on: Plasmodium berghei; test: Screen against P. berghei liver stage (PbLuc), transformed with Luciferase, at 2uM; assay type: functional, HepG2; conditions: tested at 2 uM

Row | SMILES | INHIBITION
1 | Cc1noc(C)c1-c1cc(C2CCNCC2)ccn1 | -18.04%
2 | O=C(Cc1ccco1)N1C[C@H]2CCC[C@@]2(COc2cccnc2)C1 | -75.76%
3 | Cn1cc(CN2CCC(c3ncc(Cl)cc3S(C)(=O)=O)CC2)cn1 | 22.95%
4 | CCC(=O)N1CCC2(CC1)CC(N1CCOCC1)c1cc(C)ccc12 (centres undefined) | 48.17%
5 | Cc1cc(NC(=O)CN2CCCC2c2noc(C)n2)n(C)n1 (centres undefined) | 50.76%
6 | CC(O)CNC(=O)NCc1cccnc1OC1CCCC1 (centres undefined) | 59.73%
7 | O=C(Nc1cccc(CNCc2csc(Br)c2)c1)C1CC1 | -0.64%
8 | CN(C)S(=O)(=O)N1C[C@H]2CC[C@@H](C1)N(Cc1ccc(F)c(F)c1)C2 | 53.12%
9 | CN(c1ncc(S(N)(=O)=O)s1)C1CCC1 | 27.17%
10 | CCc1nc(CNc2nc3c(s2)c(C)nn3C)cs1 | 51.4%
11 | CC(C)Nc1cccc(CC2CCN(C)C2)n1 (centres undefined) | -5.42%
12 | COc1ncccc1NC(=O)N(Cc1ccco1)C1CC1 | 20.93%
13 | N#Cc1ccc(NCc2cccc(OCC3CCCO3)c2)nc1 (centres undefined) | 42.35%
14 | CNC(=O)COc1cccc(CNCc2c(C)noc2C)c1 | -16.18%
15 | CN(C)S(=O)(=O)N1C[C@@H]2C[C@H](C(=O)NCc3ccccc3)[C@H](C1)O2 | -32.96%
16 | CC(=O)N1N=C(c2ccccc2)OC1C(=O)NCCc1ccc(C)cc1 (centres undefined) | 34.18%
17 | COc1ccc(Oc2nccnc2C2CCN(C(C)=O)CC2)cc1 | 12%
18 | CCN1CC(C(=O)NCCCc2nc(C)c(C)s2)CC1=O (centres undefined) | 72.05%
19 | CSc1ccc(-c2nc(CN3CCC(NC(C)=O)C3)c(C)o2)cc1 (centres undefined) | 52.77%
20 | O=C(NCCNS(=O)(=O)c1cccc(Cl)c1)C1CCCO1 (centres undefined) | 1.27%
21 | CCc1nc(N)nc(N2CCCC3(CCN(C)CC3)CC2)c1C | -17.39%
22 | Cc1cn2c(n1)C(CNCC1=Cc3cc(Cl)ccc3OC1)CCC2 (centres undefined) | 9.21%
23 | c1cc(CN2CCC3(CC2)COC(COCC2CC2)C3)cs1 (centres undefined) | -9.14%

Row | SMILES | INHIBITION
24 | Cc1nc(CN2CC[C@@H]3O[C@@H](C(=O)N4CCOCC4)C[C@@H]32)cs1 | 34.24%
25 | Cc1ccc2nc(C(=O)N3C[C@@H](C(=O)O)[C@H](c4cccnc4)C3)cn2c1 | 1.52%
26 | CC(C)c1ccc(CN2CCC3(CCCN(c4nncs4)C3)C2)cc1 (centres undefined) | 5.52%
27 | CCCN1CCN(C(=O)c2cc3ccccc3cn2)[C@H]2CS(=O)(=O)C[C@H]21 | 35.01%
28 | CC(Cn1ccnc1)NC(=O)N1CCN(Cc2ccco2)CC1 (centres undefined) | 32.64%
29 | CN1CCc2ccc(NCc3cccs3)cc2C1=O | 50.59%
30 | O=C(CCO)N1C[C@H]2CN(c3ccccc3)C(=O)[C@H]2C1 | 54.01%
31 | CC(C)n1nc2c(cc1=O)CN(CCOc1ccc(C#N)cc1)CC2 | 9.8%
32 | COCCc1noc(CN2CCCCC2Cn2cc(C)cn2)n1 (centres undefined) | 3.3%
33 | NCCN1CCC(c2nnc(Cn3ccnc3)n2C2CC2)CC1 | 52.08%
34 | Cc1cccc2nc(CN3CCCC3Cn3cccn3)cn12 (centres undefined) | 19.71%
35 | CCOc1ncccc1NC(=O)NC1CCN(S(C)(=O)=O)CC1 | -68.26%
36 | N#Cc1cccnc1NCc1cccc(C(=O)NCC2CCCCO2)c1 (centres undefined) | 27.85%
37 | CC(C)OCCN1CCc2cncnc2C1 | 62.51%
38 | COCC(=O)NC1(c2cccc(C(F)(F)F)c2)CCC1 | 24.82%
39 | CC(C)=CCN1CCN(C(=O)c2snnc2C)[C@H]2CS(=O)(=O)C[C@H]21 | 51.38%
40 | OC1(CN2CCC(Cc3ncccn3)CC2)CCCCC1 | -9.61%
41 | CS(=O)(=O)NCCN1CCCC1c1ccc(Cl)cc1 (centres undefined) | 8.42%
42 | Cc1ccc(N2C[C@H]3OCC[C@H]3[C@H](C(=O)NCC3CC3)C2)nn1 | -11.4%
43 | CCc1c(C)nn(CC(=O)NC(C)c2n[nH]c(C)n2)c1C (centres undefined) | 40.15%
44 | COc1ccc(CN2C[C@H]3CCC[C@@H](CN(C)C4CC4)[C@H]3C2)cn1 | 0.42%
45 | CCc1cnc(N2CCCOC(CN3CCCC3)C2)nc1 (centres undefined) | -30.18%
46 | Cn1ccnc1CN1CCOC(Cn2cccn2)C1 (centres undefined) | 7.01%

Row | SMILES | INHIBITION
47 | CC(C)c1nn(C)c(N(C)C)c1CNCC(O)c1ccccc1 (centres undefined) | 35.65%
48 | N#Cc1ccc(OC2CCN(CC(=O)NCC3CCCO3)CC2)cc1 (centres undefined) | -27.4%
49 | COc1ccc(-c2ccc(C(=O)NS(C)(=O)=O)c(F)c2)c(F)c1 | -27.53%
50 | CN(Cc1ccc(F)cc1)CC1(O)CCN(C(=O)c2cccn2C)C1 (centres undefined) | -12.09%
51 | CCN(CC)C(=O)c1cc(Br)cc(S(=O)(=O)N2CCOCC2)c1F | 0.48%
52 | OC(CNCc1ccccc1C(F)(F)F)c1ccccc1 (centres undefined) | -2.86%
53 | c1ccc(Cc2noc(CN3CCc4cncnc4C3)n2)cc1 | 56.02%
54 | CN1CCCC(CCC(=O)NCCc2nnc(N)s2)C1 (centres undefined) | 49.25%
55 | Cc1ccc2nc(C3CCCN3Cc3csc(C)n3)[nH]c2c1 (centres undefined) | 29.53%
56 | Cc1cc(CS(=O)(=O)c2ccccc2)no1 | 58.69%
57 | COCCN1CCCn2cnc(CNC(=O)N(C)C)c2C1 | 2.33%
58 | CCc1noc(CNC2CCCN(Cc3noc(C4CC4)n3)C2)n1 (centres undefined) | 30.29%
59 | CC(C)C(=O)N1CCc2onc(C(=O)NCCN(C)C)c2C1 | 11.37%
60 | O=C(N[C@@H]1CN(Cc2ccccc2)C[C@@H]2CCCO[C@@H]21)C1CC1 | 50.9%
61 | Cc1nn(C)cc1-c1cc(C(F)(F)F)c2c(C)nn(CC(=O)O)c2n1 | 15.91%
62 | Cc1nccn1C1CCCN(C(=O)c2ccc3cc[nH]c3c2)C1 (centres undefined) | 74.35%
63 | Cc1nn(CC(=O)O)c(C)c1NS(=O)(=O)c1cc2ccccc2s1 | -38.97%
64 | CN1CC2(CCN(C(=O)CCc3nc4cccnc4n3C)C2)OC1=O (centres undefined) | -31.03%
65 | CN1CCCC[C@@H]2[C@H]1[C@@H](c1ccccc1)CCN2C(=O)c1ccccc1 | -60.34%
66 | CCN(Cc1cccc(F)c1)Cn1nc(C)c2c(C)onc2c1=O | 9.17%
67 | Cc1ccc(S(=O)(=O)Nc2ccc(-n3nnn(C)c3=O)cc2)cc1 | -2.66%
68 | CCc1noc(CN(CC)C(=O)CC2C(=O)NCCN2CC=C(C)C)n1 (centres undefined) | 3.66%
69 | Cc1ccc(-c2nc(CN3CCN(S(=O)(=O)N(C)C)CC3)cs2)o1 | 53.12%
